CYP2C19 inhib = blockers of cytochrome P450 2C19 activity – biochemical, luminescence, ADME assay, primary screen. CYP2C19 Supersomes, luciferin-H EGE luminescence, 30 min. P33261. inhibition, % at 5 µM. AID 778, 2007. hit rate 21% among 96,000;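 active = CYP2C19 inhibition above a set limit at 5 µM in the primary screen, cut at about 50% in these data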
CYP2C9 activ = human CYP2C9 activators, primary screen, biochemical, luminescence; Cytochrome P450 2C9 (Homo sapiens), P11712; recombinant CYP2C9, luciferin-H conversion; stronger effect = higher value; factor 1 = untreated enzyme, 0 = blocked; activation factor at 5 µM; hit rate 1.4% among 96,000; AID 1024, 2008;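 active = activation factor of 2 or more for CYP2C9 at a 5 µM dose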
CYP2C19 activ = human CYP2C19 activators, primary screen, biochemical, luminescence | recombinant CYP2C19, luciferin-H EGE luminescence; stronger effect = higher value; 0 = fully inhibited enzyme, 1 = untreated enzyme | activation factor at 5 µM | 96,000 tested, under 10 active;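 active = activation factor of at least 2 at 5 µM in the primary screen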
hDAT+cocaine = changed hDAT dopamine uptake under cocaine IC80, either direction, primary screen, cocaine antagonist project, cell-based, LLC-PK1 hDAT, [14C]-dopamine uptake, MLSMR. Sodium-dependent dopamine transporter (Homo sapiens), Q01959. LLC-PK1 hDAT cells, [14C]-dopamine uptake with cocaine IC80; actives deviate in either direction. B-score at 10 µM. hit rate 1.3% among 110,000;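 active = Z score or B-score, a plate-position-corrected score, falls beyond the plate's 99.7% confidence bounds, in either direction; inactive = both scores lie inside the 99.7% bounds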
Target sequence (Q01959 whole entry, looked up): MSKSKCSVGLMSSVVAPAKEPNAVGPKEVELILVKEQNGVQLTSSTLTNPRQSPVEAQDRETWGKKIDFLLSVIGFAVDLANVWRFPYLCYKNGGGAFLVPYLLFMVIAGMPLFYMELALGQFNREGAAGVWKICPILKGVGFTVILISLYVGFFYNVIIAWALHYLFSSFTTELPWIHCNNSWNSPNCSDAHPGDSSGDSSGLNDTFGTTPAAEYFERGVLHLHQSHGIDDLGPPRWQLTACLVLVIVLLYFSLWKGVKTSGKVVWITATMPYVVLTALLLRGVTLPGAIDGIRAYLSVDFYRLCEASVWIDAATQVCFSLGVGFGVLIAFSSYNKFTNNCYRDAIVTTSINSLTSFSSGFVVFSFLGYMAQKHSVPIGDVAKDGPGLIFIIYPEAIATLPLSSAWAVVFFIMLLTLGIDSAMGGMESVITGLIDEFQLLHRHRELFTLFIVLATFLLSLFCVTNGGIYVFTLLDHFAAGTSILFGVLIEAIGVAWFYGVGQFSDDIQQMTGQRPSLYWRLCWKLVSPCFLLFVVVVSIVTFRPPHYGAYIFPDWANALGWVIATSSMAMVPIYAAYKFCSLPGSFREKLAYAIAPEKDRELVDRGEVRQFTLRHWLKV
D1 allo mod = D1 CRE-luciferase signal change, two-sided – cell-based, HEK293 D1, dopamine EC30, D1 allosteric modulator project, primary screen; hit rate 5.9% among 58,000; dopamine EC30 potentiation; actives deviate in either direction; D(1A) dopamine receptor (Homo sapiens), P21728; B-score at 10 µM;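 active = luminescence count or its row- and column-corrected plate score outside the 99.7% band of the plate's sample wells, on either side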
CYP2C9 inhib = blockers of cytochrome P450 2C9 activity – biochemical, luminescence, ADME assay, primary screen; inhibition, % at 5 µM; P11712; AID 777, 2007; CYP2C9 Supersomes, luciferin-H conversion; hit rate 20% among 96,000;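 active = blocking of liver enzyme CYP2C9 beyond about 50% at 5 µM, limit read from the data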
Of the large screens only hits and unclear results are named; the others gave an inactive call. In the library only some 28% were active in any assay of this set; here they are far more common.

COc1ccccc1-c1cc(C(=O)Nc2c(C)n(C)n(-c3ccccc3)c2=O)no1	CYP2C9 activ 2.6
COC(=O)c1nc(-c2ccccc2)oc1N(C)C	CYP2C9 activ 2.9
CCCCc1cc(=O)oc2cc(C)cc(OCC(=O)O)c12	none
O=C1CSC(=O)N1CC(O)COc1ccc(Cl)cc1 (stereo not drawn)	CYP2C19 inhib 53.6
CCCn1nnc(NC(=O)c2sc3ccccc3c2Cl)n1	CYP2C19 inhib 61
O=C(/C=C/c1cccc(Cl)c1)Nc1ccncc1	CYP2C19 inhib 99.0, CYP2C9 inhib 98.7 (no result: D1 allo mod)
COc1cccc(C2CC(c3ccccc3Cl)Nc3nc(N)nn32)c1 (stereo not drawn)	none (no result: CYP2C19 inhib, CYP2C9 activ, CYP2C19 activ, CYP2C9 inhib)
CS(=O)(=O)N1CCN(C2CCN(Cc3ccccc3)CC2)CC1	none
Cc1onc(-c2ccccc2Cl)c1C(=O)Nc1nnc(Cc2ccc(Cl)cc2)s1	CYP2C9 inhib 87.9 (no result: D1 allo mod)
Cc1ccc(Cn2nnc3c(=O)[nH]c(C4CCN(S(=O)(=O)c5cc(C)ccc5C)CC4)nc32)cc1	CYP2C19 inhib 79, CYP2C9 inhib 97
CCc1ccc(N(C)S(=O)(=O)c2ccc3[nH]cc(C(=O)NCCN4CCOCC4)c(=O)c3c2)cc1	CYP2C9 inhib 60.4 (no result: D1 allo mod)
CC(C)(C)NC(=O)CN(C(=O)CS(=O)CC(=O)Nc1ccc(F)cc1)c1ccc(Cl)cc1 (stereo not drawn)	none
CCN(CC)S(=O)(=O)c1ccc(NC(=O)CSc2nnc(-c3cccc(OC)c3)n2C)cc1	CYP2C9 inhib 52 (no result: D1 allo mod)
CCOC(=O)N1CCC(NC2CCCCCCC2)CC1	CYP2C19 inhib 58.0
N#Cc1nc(COc2ccccc2)oc1N1CCN(Cc2ccccc2)CC1	CYP2C19 inhib 78, CYP2C9 inhib 93
O=C1C2ON(c3ccccc3)C(c3ccccn3)C2C(=O)N1c1ccc(Br)cc1 (stereo not drawn)	CYP2C9 inhib 74.1
COCCNCCOc1ccccc1-c1ccccc1	CYP2C19 inhib 59.1 (no result: D1 allo mod)
CCC(C)(C)NC(=O)CN(C(=O)CCC(=O)Nc1cc(C)ccn1)c1ccc2c(c1)OCO2	CYP2C19 inhib 57.7, CYP2C9 inhib 50.3
CC(Oc1ccc(Cl)cc1Cl)C(=O)Nc1ccc(S(=O)(=O)Nc2cnc3ccccc3n2)cc1 (stereo not drawn)	CYP2C9 inhib 100 (no result: D1 allo mod)
COc1ccccc1C1CC(=O)NC(SCC(=O)Nc2ccccc2)=C1C#N (stereo not drawn)	CYP2C19 inhib 76.0
O=C(C1CC(c2ccc(F)cc2)=NO1)N1CCCCC1 (stereo not drawn)	none (no result: CYP2C19 inhib, CYP2C9 activ, CYP2C19 activ, CYP2C9 inhib)
COCCNC(=O)c1ccccc1NC(=O)c1ccc(OC)c(OC)c1	none
CCN(C1CCCCC1)S(=O)(=O)c1ccc(S(=O)(=O)N2CCN(CCC#N)CC2)cc1	none
COc1ccc(/C=N/c2oc(-c3ccccc3)cc2C#N)cc1OC	CYP2C19 inhib 54 (no result: D1 allo mod)
Cc1cccnc1Nc1nc(-c2ccc(O)cc2O)cs1	hDAT+cocaine 5.39
COCC(=O)Nc1nnc(SCC(=O)NCc2cccs2)s1	none
COc1ccc(-c2noc(CCC(=O)NCc3cccnc3)n2)cc1	CYP2C19 inhib 50, CYP2C9 inhib 74
COc1cc(C(=O)N2CCC(NC(=O)C(Cc3ccc(C(C)C)cc3)NC(C)=O)CC2)cc(OC)c1OC (stereo not drawn)	none (no result: D1 allo mod)
Cn1c(N)c(C#N)c2c(c1=S)COC(C)(C)C2	none (no result: hDAT+cocaine, D1 allo mod)
CC1Cc2ccccc2N1C(=O)Cn1cc([N+](=O)[O-])cn1 (stereo not drawn)	none (no result: D1 allo mod)
O=c1oc(-c2cccs2)nc2scc(-c3cccs3)c12	none (no result: hDAT+cocaine, D1 allo mod)
COc1cc(NS(=O)(=O)c2ccc(NC(=S)NC(=O)CC(C)C)cc2)nc(OC)n1	none (no result: CYP2C19 inhib, CYP2C9 activ, CYP2C19 activ, D1 allo mod, CYP2C9 inhib)
Cc1cccc(OCCCC(=O)NCc2ccco2)c1	none (no result: D1 allo mod)
O=C(O)CC(CC(=O)Nc1nncs1)c1ccccc1 (stereo not drawn)	none
COc1ccccc1-n1c(C)cc(C=O)c1C	CYP2C9 inhib 54.4 (no result: D1 allo mod)
COC(=O)COc1ccc(S(=O)(=O)NCC2CCCO2)cc1Cl (stereo not drawn)	none
CN(C)c1nc(C(N)=O)nc(N2CCOCC2)n1	none (no result: D1 allo mod)
O=C1CNC(=O)N1CC(=O)N1CCCc2ccccc21	none (no result: D1 allo mod)
O=C(c1cc2cc(Br)cc(Br)c2oc1=O)N1CCCc2ccccc21	none (no result: D1 allo mod)
O=C(Cc1cccs1)Nc1cccc(C(=O)Nc2ccco2)c1	CYP2C19 inhib 51, CYP2C9 inhib 78
COc1nc2ccc(C)cc2cc1-c1noc(-c2ccccc2)n1	none (no result: D1 allo mod)
CCC(=O)OC1=C2C(=Nc3c(c(=O)n(C)c(=O)n3C)C2c2ccccc2)c2ccccc21 (stereo not drawn)	none (no result: CYP2C19 inhib, CYP2C9 activ, CYP2C19 activ, hDAT+cocaine, CYP2C9 inhib)
N#Cc1c(-c2ccccc2)ccn(Cc2ccccc2Cl)c1=O	CYP2C19 inhib 54.2 (no result: hDAT+cocaine, D1 allo mod)
COc1ccc(NC(=O)C(CCS(C)(=O)=O)N2C(=O)c3ccccc3C2=O)cc1 (stereo not drawn)	none (no result: D1 allo mod)
CCOC(=O)C1=C(C)C(c2ccccc2OC)NC(=O)N1 (stereo not drawn)	none (no result: D1 allo mod)
COc1ccc(OC)c(CNCCNC(=O)c2ccco2)c1	CYP2C19 inhib 73 (no result: D1 allo mod)
CCn1c2ccccc2c2nnc(SCC(=O)NC(CC(C)C)C(=O)OC)nc21 (stereo not drawn)	CYP2C19 inhib 96.5
COc1ccc(-c2cc(-c3cccs3)c(C#N)c(SCC(=O)NCc3ccco3)n2)cc1	CYP2C9 inhib 84.7
CC(C)(C)NC(=O)CSc1nnc(Cc2ccc3c(c2)OCO3)n1C1CCCCC1	none
CCc1ccc2c(CN3CCc4ccccc43)cc(=O)oc2c1	CYP2C19 inhib 94.1 (no result: D1 allo mod)
Cc1ccc2cc(CN(Cc3nnnn3Cc3ccco3)CC3CCCO3)c(=O)[nH]c2c1C (stereo not drawn)	CYP2C19 inhib 82.2, CYP2C9 inhib 86.2
Cc1cc(C(=O)NCc2cccs2)cs1	CYP2C19 inhib 73
COc1ccc(Cl)cc1NC(=O)C1CCCN(S(=O)(=O)c2cccc3nonc23)C1 (stereo not drawn)	none (no result: CYP2C19 inhib, CYP2C9 activ, CYP2C19 activ, CYP2C9 inhib)
CCN(CCCNC(=O)C1CCN(S(=O)(=O)CC)CC1)c1ccccc1	none
